According to PubChem BioAssay (EPA / NIEHS):
Values joined by “and” are separate entries in the source; they are usually repeats but may differ in a detail not shown here. Identical values can stand only once. Records with an inconclusive call do not appear. More than one record can exist for a structure, and the calls need not agree. Active and inactive are the calls of the source. Rule for the calls, unless noted: active = hit-call score of the fitted dose curve at least 0.9, where 1 is the maximum; inactive = score below 0.9.

Tests used:
[1] = molecular target: Nucleoli Translocation, AR (gene 367) (UniProt P10275); test: UPITT_HCI_U2OS_AR_TIF2_Nucleoli_Antagonist: University of Pittsburgh U2OS Androgen Receptor-Transcriptional Intermediary Factor 2 (AR-TIF2) Antagonism High Content Imaging Assay for Nucleoli Translocation (AID 2283997; active = hit-call score of the fitted dose curve at least 0.9, where 1 is the maximum)
Nucleoli Translocation, AR (gene 367), sequence (P10275 whole entry, looked up): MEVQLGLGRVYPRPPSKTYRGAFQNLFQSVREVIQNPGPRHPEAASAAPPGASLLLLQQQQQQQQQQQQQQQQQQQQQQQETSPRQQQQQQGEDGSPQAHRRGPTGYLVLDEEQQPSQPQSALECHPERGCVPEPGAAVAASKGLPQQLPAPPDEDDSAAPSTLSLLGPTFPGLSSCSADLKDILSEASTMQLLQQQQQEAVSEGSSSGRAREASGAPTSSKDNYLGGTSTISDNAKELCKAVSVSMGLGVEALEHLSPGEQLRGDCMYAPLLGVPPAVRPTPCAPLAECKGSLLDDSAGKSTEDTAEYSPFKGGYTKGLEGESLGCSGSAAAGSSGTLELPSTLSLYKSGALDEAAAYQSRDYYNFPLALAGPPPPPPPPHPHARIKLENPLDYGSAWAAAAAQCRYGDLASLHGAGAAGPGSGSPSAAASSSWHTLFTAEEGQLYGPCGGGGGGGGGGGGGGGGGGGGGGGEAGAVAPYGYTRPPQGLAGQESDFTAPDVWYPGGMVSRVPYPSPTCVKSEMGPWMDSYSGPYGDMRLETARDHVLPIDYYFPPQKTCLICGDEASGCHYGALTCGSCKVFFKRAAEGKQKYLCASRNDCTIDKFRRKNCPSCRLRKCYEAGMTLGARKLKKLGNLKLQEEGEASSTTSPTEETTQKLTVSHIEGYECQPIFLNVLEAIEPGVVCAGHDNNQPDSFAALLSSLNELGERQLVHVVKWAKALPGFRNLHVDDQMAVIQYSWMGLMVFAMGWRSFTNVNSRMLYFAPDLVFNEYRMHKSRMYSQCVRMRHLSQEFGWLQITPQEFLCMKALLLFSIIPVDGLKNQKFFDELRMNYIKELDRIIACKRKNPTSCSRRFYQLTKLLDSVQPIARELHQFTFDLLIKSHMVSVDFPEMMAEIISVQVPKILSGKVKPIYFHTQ
In short: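 Antagonism is read as loss of nucleolar AR-RFP signal relative to DHT, imaged in U2OS cells also carrying GFP-TIF2. Compounds screened at 20 uM final, 0.2% DMSO; primary actives retested in triplicate.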

[2] = molecular target: Nucleoli Translocation, AR (gene 367) (UniProt P10275); test: UPITT_HCI_U2OS_AR_TIF2_Nucleoli_Agonist: University of Pittsburgh U2OS Androgen Receptor-Transcriptional Intermediary Factor 2 (AR-TIF2) Agonism High Content Imaging Assay for Nucleoli Translocation (AID 2283998; active = hit-call score of the fitted dose curve at least 0.9, where 1 is the maximum)
In short: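 Nucleolar translocation of AR-RFP, with TIF2-GFP coexpressed in human osteosarcoma U2OS, imaged by high-content fluorescence. Compounds tested singly at 20 uM final, confirmed in triplicate, then titrated 0.195–50 uM final; gain-of-signal relative to DMSO.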

[3] = molecular target: Ratio of Nucleoli Translocation and Cytoplasm, AR (gene 367) (UniProt P10275); test: UPITT_HCI_U2OS_AR_TIF2_Nucleoli_Cytoplasm_Ratio_Antagonist: University of Pittsburgh U2OS Androgen Receptor-Transcriptional Intermediary Factor 2 (AR-TIF2) Antagonism High Content Imaging Assay for Ratio of Nucleoli Translocation and Cytoplasm (AID 2283999; active = hit-call score of the fitted dose curve at least 0.9, where 1 is the maximum;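 note: antagonists lower the DHT-driven ratio of nucleolar to cytoplasmic red signal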)
Ratio of Nucleoli Translocation and Cytoplasm, AR (gene 367), sequence (P10275 whole entry, looked up): as above
In short: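 Read-out is the ratio of nucleolar to cytoplasmic AR-RFP fluorescence, imaged by high-content microscopy in U2OS cells coexpressing TIF2-GFP. Single-point 20 uM screen, triplicate confirmation, then 0.195–50 uM dose response; activity referenced to DHT baseline.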

[4] = molecular target: Ratio of Nucleoli Translocation and Cytoplasm, AR (gene 367) (UniProt P10275); test: UPITT_HCI_U2OS_AR_TIF2_Nucleoli_Cytoplasm_Ratio_Agonist: University of Pittsburgh U2OS Androgen Receptor-Transcriptional Intermediary Factor 2 (AR-TIF2) Agonism High Content Imaging Assay for Ratio of Nucleoli Translocation and Cytoplasm (AID 2284000; active = hit-call score of the fitted dose curve at least 0.9, where 1 is the maximum;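 note: hits raise the red nucleolar to cytoplasm ratio above vehicle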)
In short: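 Compounds tested at 20 uM final in primary screen (0.2% DMSO) and 0.195-50 uM final in dose-response (0.5% DMSO). Imaging of human U2OS cells bearing RFP-AR and GFP-TIF2; endpoint is nucleoli/cytoplasm red signal ratio, positive direction relative to DMSO.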

[5] = system: DIO1 (gene 1733); test: CCTE_GLTED_hDIO1: CCTE's human Deiodinase 1 (DIO1) Inhibition Assay, Great Lakes Toxicology and Ecology Division (GLTED) Lab (AID 2283987; active = hit-call score of the fitted dose curve at least 0.9, where 1 is the maximum;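 note: isolated human DIO1 enzyme in a cell-free setup rather than cells; enzyme activity read as free iodide liberated from substrate via Sandell-Kolthoff colorimetry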)
In short: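 Inhibition read as reduced iodide release: after 3 h of human DIO1 with chemical, free iodide is quantified colorimetrically (Sandell-Kolthoff cerium/arsenic reaction). Triplicate plates, DMSO baseline.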

[6] = CCTE_Simmons_MITO_max_resp_rate: CCTE's HepG2 Seahorse XF Respirometric Screening Assay at Maximal Respiratory State [uncoupled], Simmons Lab (AID 2284002); conditions: actives raise or lower the signal
In short: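 Maximal (FCCP-uncoupled) respiration rate in HepG2, from Seahorse kinetic OCR over 72 min at 6 min cycles. Compounds at 125 nM–100 uM final, 7 points, three biological replicates; both directions fit relative to DMSO.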

[7] = CCTE_Shafer_MEA_acute_spike_number: CCTE's Neural Acute Assay for Total Number of Spikes, Shafer Lab (AID 2284008);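 for AC50: curve fitted for decrease in spike count so AC50 reflects inhibitors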
In short: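 Total spike count from 40 min recordings before and during compound exposure (0.03-40 uM), given as per-well percent change. Cortical cultures from rat, DIV 13 or 15, 37 C; adaptive detection threshold 8x rms noise.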

[8] = CCTE_Harrill_HTTr_Apoptosis_PRF_DMEM_6hr: (Pilot) CCTE's 6-hour Apoptosis Assessment for the High-Throughput Transcriptomics (HTTr) Platform, in MCF-7 cells cultured phenol red-free DMEM + 10% charcoal-stripped fetal bovine serum, Harrill Lab (AID 2283984)
In short: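 Caspase-3/7 activity (CellEvent Green) read by high-content imaging 6 h after dosing, eight concentrations. Cells: MCF-7, phenol red-free DMEM with 10% charcoal-stripped serum. Curves fit both directions against DMSO.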

[9] = CCTE_Harrill_HTTr_Apoptosis_PRF_DMEM_12hr: (Pilot) CCTE's 12-hour Apoptosis Assessment for the High-Throughput Transcriptomics (HTTr) Platform, in MCF-7 cells cultured in phenol red-free DMEM + 10% charcoal-stripped fetal bovine serum, Harrill Lab (AID 2283985)
In short: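 Caspase-3/7 activity by CellEvent Green high content imaging after 12 h compound exposure (eight concentrations) in MCF-7 grown in phenol red-free DMEM plus 10% charcoal-stripped serum; DMSO as baseline.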

[10] = CCTE_Harrill_HTTr_Apoptosis_PRF_DMEM_24hr: (Pilot) CCTE's 24-hour Apoptosis Assessment for the High-Throughput Transcriptomics (HTTr) Platform, in MCF-7 cells cultured in phenol red-free DMEM + 10% charcoal-stripped fetal bovine serum, Harrill Lab (AID 2283986)
In short: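 Eight concentrations tested for 24 h on MCF-7 grown in charcoal-stripped serum, phenol red-free DMEM. High content imaging of CellEvent Caspase 3/7 Green signal gives apoptosis read-out, fitted both ways relative to DMSO.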

## CCCCOC(=O)c1ccccc1C(=O)O
[1]
  outcome: inactive
[2]
  outcome: inactive
[3]
  outcome: inactive
[4]
  outcome: inactive

## CC[C@H](C)[C@H]1O[C@]2(C=C[C@@H]1C)C[C@@H]1C[C@@H](C/C=C(\C)[C@@H](O[C@H]3C[C@H](OC)[C@@H](O[C@H]4C[C@H](OC)[C@@H](NC)[C@H](C)O4)[C@H](C)O3)[C@@H](C)/C=C/C=C3\CO[C@@H]4[C@H](O)C(C)=C[C@@H](C(=O)O1)[C@]34O)O2
[5]
  AC50: 26 µM (active)
[6]
  AC50: 97.8 µM (active)
[7]
  AC50: 4.95 nM (active) and 26.8 nM (active)

## C=C(C)[C@H]1Cc2c(ccc3c2O[C@@H]2COc4cc(OC)c(OC)cc4[C@@H]2C3=O)O1
[8]
  outcome: inactive
[9]
  outcome: inactive
[10]
  outcome: inactive
[1]
  AC50: 50 µM (active)
[2]
  outcome: inactive
[3]
  outcome: inactive
[4]
  outcome: inactive
[6]
  AC50: 0.0663 µM (active)
[7]
  AC50: 2.81 µM (active)

## CCc1cccc(CC)c1N(COC)C(=O)CCl
[1]
  AC50: 20.1 µM (active)
[2]
  outcome: inactive
[3]
  AC50: 12.8 µM (active)
[4]
  outcome: inactive
[6]
  AC50: 13.8 µM (active)

## C[N+]1(C)CCCCC1
[1]
  outcome: inactive
[2]
  outcome: inactive
[3]
  outcome: inactive
[4]
  outcome: inactive
[7]
  outcome: inactive

## CCOC(=O)CC(SP(=O)(OC)OC)C(=O)OCC (stereo not drawn)
[5]
  outcome: inactive
[7]
  outcome: inactive

## CCc1cccc(C)c1N(C(=O)CCl)C(C)COC (stereo not drawn)
[5]
  AC50: 64.2 µM (active)
[6]
  AC50: 39.7 µM (active)
[7]
  AC50: 27 µM (active)

## O=[N+]([O-])c1cc(C(F)(F)F)c(Cl)c([N+](=O)[O-])c1Nc1ncc(C(F)(F)F)cc1Cl
[5]
  AC50: 19.4 µM (active)
[6]
  outcome: inactive
[7]
  AC50: 0.351 µM (active)

## CNC(=O)ON=C(SC)C(=O)N(C)C
[1]
  outcome: inactive
[2]
  outcome: inactive
[3]
  outcome: inactive
[7]
  outcome: inactive

## CC(C)=CC1C(C(=O)OCN2C(=O)C3=C(CCCC3)C2=O)C1(C)C (stereo not drawn)
[1]
  outcome: inactive
[2]
  outcome: inactive
[3]
  outcome: inactive
[6]
  AC50: 39.9 µM (active)
[7]
  outcome: inactive

## CC(C1CC1)C(O)(Cn1cncn1)c1ccc(Cl)cc1 (stereo not drawn)
[8]
  outcome: inactive
[9]
  outcome: inactive
[10]
  outcome: inactive
[6]
  AC50: 50 µM (active)

## Cc1nn(-c2cc(NS(C)(=O)=O)c(Cl)cc2Cl)c(=O)n1C(F)F
[1]
  outcome: inactive
[2]
  outcome: inactive
[3]
  outcome: inactive
[4]
  outcome: inactive

## COP(=O)(OC)OC(Br)C(Cl)(Cl)Br (stereo not drawn)
[1]
  AC50: 13.6 µM (active)
[2]
  AC50: 79 µM (active)
[3]
  outcome: inactive
[4]
  AC50: 77.9 µM (active)
[6]
  outcome: inactive

## CCOP(=O)(NC(C)C)Oc1ccc(SC)c(C)c1 (stereo not drawn)
[1]
  outcome: inactive
[2]
  outcome: inactive
[3]
  outcome: inactive
[4]
  outcome: inactive
[7]
  AC50: 10.2 µM (active)

## CCCCOC(=O)[C@@H](C)Oc1ccc(Oc2ccc(C#N)cc2F)cc1
[6]
  outcome: inactive

## CC1(C(=O)Nc2ccc(O)c(Cl)c2Cl)CCCCC1
[6]
  AC50: 31.4 µM (active)

## C#CCC1=C(C)C(OC(=O)C2C(C=C(C)C)C2(C)C)CC1=O (stereo not drawn)
[6]
  AC50: 33.7 µM (active)
[7]
  AC50: 27.4 µM (active)

## CC(=NC#N)N(C)Cc1ccc(Cl)nc1
[7]
  outcome: inactive

## CC(C)N(C(=O)SCC(Cl)=C(Cl)Cl)C(C)C
[6]
  outcome: inactive
[7]
  AC50: 8.85 µM (active) and 5.81 µM (active)

## CCOP(=S)(OCC)SCCSCC
[6]
  outcome: inactive
[7]
  outcome: inactive

## FC(F)C(F)(F)OCC(Cn1cncn1)c1ccc(Cl)cc1Cl (stereo not drawn)
[6]
  AC50: 22.5 µM (active)
[7]
  AC50: 5.94 µM (active)

## C[Si](Cn1cncn1)(c1ccc(F)cc1)c1ccc(F)cc1
[6]
  AC50: 16.2 µM (active)
[7]
  AC50: 4.69 µM (active)

## O=C(O)c1cc(Oc2ccc(C(F)(F)F)cc2Cl)ccc1[N+](=O)[O-]
[6]
  AC50: 32.9 µM (active)
[7]
  outcome: inactive

## CCC(CC)Nc1c([N+](=O)[O-])cc(C)c(C)c1[N+](=O)[O-]
[6]
  AC50: 29.8 µM (active)

## COP(=O)(NC(C)=O)SC (stereo not drawn)
[7]
  outcome: inactive

## CN(C)NC(=O)CCC(=O)O
[7]
  outcome: inactive

## CC1=NNC(=O)N(/N=C/c2cccnc2)C1
[7]
  outcome: inactive

## CSC1=N[C@@](C)(c2ccccc2)C(=O)N1Nc1ccccc1
[6]
  AC50: 41 µM (active)
[7]
  AC50: 5.8 µM (active)
  outcome: inactive

## COP(=O)(OC)C(O)C(Cl)(Cl)Cl (stereo not drawn)
[7]
  outcome: inactive

## O=c1ccc(=O)[nH][nH]1
[1]
  outcome: inactive
[2]
  outcome: inactive
[4]
  outcome: inactive

## CCOP(=S)(OCC)Oc1ccc2c(C)c(Cl)c(=O)oc2c1
[7]
  AC50: 1.85 µM (active)

## CC(COc1ccc(Oc2ccccc2)cc1)Oc1ccccn1 (stereo not drawn)
[1]
  outcome: inactive
[3]
  outcome: inactive
[6]
  outcome: inactive
[7]
  AC50: 20 µM (active)

## Cc1ccn2nc(S(=O)(=O)Nc3c(F)cccc3F)nc2n1
[7]
  outcome: inactive

## CCc1cnc(C2=NC(C)(C(C)C)C(=O)N2)c(C(=O)O)c1 (stereo not drawn)
[7]
  outcome: inactive

## CCC(=O)Nc1ccc(Cl)c(Cl)c1
[1]
  AC50: 14.3 µM (active)
[3]
  outcome: inactive
[4]
  outcome: inactive
[6]
  AC50: 27.3 µM (active)

## CC(C)[C@H](C(=O)O[C@H](C#N)c1cccc(Oc2ccccc2)c1)c1ccc(Cl)cc1
[7]
  outcome: inactive

## CN1COCN(Cc2cnc(Cl)s2)C1=N[N+](=O)[O-]
[7]
  outcome: inactive

## COc1cc(OC)nc(Sc2cccc(Cl)c2C(=O)O)n1
[7]
  outcome: inactive

## CCOP(=S)(Oc1cnc(C(C)(C)C)nc1)OC(C)C (stereo not drawn)
[6]
  AC50: 50 µM (active)
[7]
  AC50: 15.6 µM (active)
